Screens as filed in PubChem BioAssay.
HP1b chromo inh = blocks HP1-beta chromodomain binding to methylated histone tails; P83916; AlphaScreen HP1-beta / biotin-H3K9me3 peptide binding; Potency, µM (doses to about 114 µM), most hits filed as inhibitors; hit rate 0.56% among 390,000; further: nearly all actives have a fitted effect of over 70% in size
Target sequence (P83916 whole entry, looked up): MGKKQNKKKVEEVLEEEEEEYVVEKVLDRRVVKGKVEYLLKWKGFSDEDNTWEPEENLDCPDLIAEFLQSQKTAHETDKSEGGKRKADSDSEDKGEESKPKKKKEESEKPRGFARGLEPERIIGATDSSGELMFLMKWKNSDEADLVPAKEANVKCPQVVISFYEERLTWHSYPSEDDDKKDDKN
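AlphaScreen: HP1-beta (50 nM) preformed 30 min with biotin-H3(1-18)K9me3 peptide (50 nM) in PBS pH 7.4, 0.01% Tween-20. Compound added for 30 min at RT, then streptavidin donor/nickel chelate acceptor beads (10 ug/mL) for 30 min.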
G9a inh = G9a (human) methyltransferase inhibition; Q96KQ7; G9a H3K9 monomethylation, AlphaScreen, 2 h; Potency, µM (highest dose often 102 µM), hits mostly inhibitors; hit rate 8.8% among 350,000; further: nearly all actives have a fitted effect of over 75% in size
Target sequence (Q96KQ7 913-1193 limits assumed): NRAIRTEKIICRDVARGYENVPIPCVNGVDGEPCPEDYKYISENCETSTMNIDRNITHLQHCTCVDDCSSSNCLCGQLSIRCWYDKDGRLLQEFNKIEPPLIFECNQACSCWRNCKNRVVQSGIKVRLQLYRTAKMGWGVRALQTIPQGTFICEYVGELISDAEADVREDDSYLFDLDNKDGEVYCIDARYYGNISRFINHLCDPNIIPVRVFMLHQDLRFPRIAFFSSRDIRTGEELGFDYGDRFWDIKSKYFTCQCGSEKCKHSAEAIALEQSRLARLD
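Step 1: enzyme (final 20 nM) with compound, 15 min RT. Step 2: substrate peptide 500 nM and SAM 20 uM, 2 h RT. Step 3: anti-H3K9me1 antibody and AlphaScreen beads, 10 min, then plate read.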
JMJD2A Tudor inh = JMJD2A Tudor domain (human) inhibition | AID 504339 | hit rate 4.4% among 390,000 | Potency, µM (doses to about 114 µM), actives largely listed as inhibitors | AlphaScreen JMJD2A-Tudor / H3K4me3 peptide binding; further: nearly all actives have a fitted effect of over 50% in size
BAZ2B inh = blocks human BAZ2B; Q9UIF8; hit rate 4.4% among 360,000; AID 504333; AlphaScreen BAZ2B-H3K14Ac peptide displacement; Potency, µM (titrated, usually from 114 µM), usual class: inhibitors; further: nearly all actives have a fitted effect of over 60% in size
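Compounds, titrated to a top concentration of 110 uM, were incubated 30 min at room temperature with preformed BAZ2B/acetyl-K14 H3 peptide complex (50 nM each). Proximity signal was measured by AlphaScreen after 20 min with beads.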
PLK1 PBD block = PLK1 (human) polo-box domain binding inhibition; P53350; Plk1 PBD binding of FITC phosphopeptide, fluorescence polarization; Potency, µM, most hits filed as inhibitors; hit rate 2.8% among 360,000; AID 720504; further: series mostly up to about 57 µM; nearly all actives have a fitted effect of over 65% in size
PI5P4Ka inh = PI5P4K alpha (human) kinase inhibition. hit rate 1.2% among 330,000. P48426. AID 652105. max response, %. PI5P4Kalpha enzyme, ADP-Glo luminescence, 60 min; hits give low values; active means max response of -50% or lower; inconclusive means between -30% and -50%; inactive means -30% or higher; further: value at the top dose of about 77 µM
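Enzyme plus substrate dispensed, test compounds pinned in, then ATP (5 microM final) added. After 60 min at RT, ADP-Glo reagent 1 for 45 min and reagent 2 for 30 min preceded luminescence imaging.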
Numbers stand for hits; [ ] = another dose, or the depositor's remark. A selection: hits, their analogues and other compounds. The true share with any hit is near 12%. Unless noted, the call rests on the fitted dose curve; in most records, active means well fitted curve in the direction sought with a large enough effect; inconclusive means small, poorly fitted or top-dose-only effect, or another doubt; inactive means no such curve, though single readings can be large; an effect the other way counts as inactive or inconclusive.

Results for CCOc1ccccc1NC1=C(Cl)C(=O)N(c2ccc(OC)cc2)C1=O ?
HP1b chromo inh: inactive; G9a inh: inconclusive; JMJD2A Tudor inh: inconclusive; BAZ2B inh: inconclusive; PLK1 PBD block: inactive; PI5P4Ka inh: inactive

How did Cn1nnnc1Sc1ncnc2scc(I)c12 do in these assays?
JMJD2A Tudor inh: 79.4µM

What do the screens show for `Cc1ccc(NC(=S)Nc2cccc3ccccc23)cc1`?
HP1b chromo inh: inactive; JMJD2A Tudor inh: inactive; BAZ2B inh: inconclusive; PLK1 PBD block: inconclusive; PI5P4Ka inh: inactive

What do the screens show for `C=CCOc1ccc(/C=C2\SC(=S)N(NS(=O)(=O)c3ccc(C)cc3)C2=O)cc1`?
HP1b chromo inh: inconclusive; G9a inh: inactive[2.33 µM]; JMJD2A Tudor inh: 50µM; BAZ2B inh: 40µM; PLK1 PBD block: 27µM; PI5P4Ka inh: -55

What do the screens show for `COc1cc2c(cc1OC)-c1c(OC)c(OC)cc3ccnc(c13)C2=O`?
HP1b chromo inh: inactive; G9a inh: inactive; JMJD2A Tudor inh: inactive; BAZ2B inh: 14µM; PLK1 PBD block: inactive; PI5P4Ka inh: inactive

How did O=C(Nc1nc(-c2ccccn2)cs1)Nc1ccc(F)cc1F do in these assays?
HP1b chromo inh: inconclusive; G9a inh: 2.8µM; JMJD2A Tudor inh: 40µM; BAZ2B inh: inactive; PLK1 PBD block: 4.7µM; PI5P4Ka inh: inactive

How did CCN1/C(=C/c2cc[n+](C)cc2)C=Cc2cc(C)ccc21 do in these assays?
HP1b chromo inh: inconclusive; G9a inh: 2.24µM; JMJD2A Tudor inh: inconclusive; BAZ2B inh: inconclusive; PLK1 PBD block: inactive; PI5P4Ka inh: inactive

How did Cc1ccc(C(=O)Nc2ccc(S(=O)(=O)Nc3cnc4ccccc4n3)cc2)cc1 do in these assays?
HP1b chromo inh: inactive; G9a inh: 50µM; JMJD2A Tudor inh: inactive; BAZ2B inh: inactive; PLK1 PBD block: inactive; PI5P4Ka inh: inactive

Results for CN(C)CCSc1nnc2[nH]c3ccccc3c2n1 ?
HP1b chromo inh: inactive; G9a inh: 1.41µM; JMJD2A Tudor inh: inactive; BAZ2B inh: inactive; PLK1 PBD block: inactive; PI5P4Ka inh: inactive

What do the screens show for `COc1ccc(OC)c(-c2csc(NC(=O)C3=COCCO3)n2)c1`?
HP1b chromo inh: inactive; G9a inh: inconclusive; JMJD2A Tudor inh: inactive; BAZ2B inh: inconclusive; PLK1 PBD block: inactive; PI5P4Ka inh: inactive

What do the screens show for `Oc1c(Br)cc(Br)c(/C=N/n2c(-c3ccccc3)n[nH]c2=S)c1Br`?
HP1b chromo inh: inconclusive; JMJD2A Tudor inh: 7.9µM; BAZ2B inh: 50µM; PLK1 PBD block: 12µM; PI5P4Ka inh: -86

How did COc1ccc(S(=O)(=O)NCC(c2ccco2)S(=O)(=O)c2cccs2)cc1C (stereo not drawn) do in these assays?
HP1b chromo inh: inactive; G9a inh: inactive; JMJD2A Tudor inh: inactive; BAZ2B inh: inactive

How did CCCn1ccc2c(OCC(=O)NCc3ccccc3Cl)cccc2c1=O do in these assays?
HP1b chromo inh: inactive; G9a inh: inactive; JMJD2A Tudor inh: inactive; BAZ2B inh: inactive

Results for COc1cc(/C=C2/C(=O)N(c3ccc(Br)cc3)N=C2C)cc(OC)c1OC ?
HP1b chromo inh: inactive; G9a inh: 50µM; JMJD2A Tudor inh: 35µM; BAZ2B inh: 40µM; PLK1 PBD block: 1.3µM; PI5P4Ka inh: inactive

How did CC(Sc1n[nH]c(N)n1)C(=O)Nc1cccc2ccccc12 (stereo not drawn) do in these assays?
HP1b chromo inh: inactive; G9a inh: inconclusive; JMJD2A Tudor inh: inactive; BAZ2B inh: inactive; PLK1 PBD block: inactive; PI5P4Ka inh: inactive

How did c1ccc2c(c1)oc1c(-c3ccc4nccn4c3)cccc12 do in these assays?
PLK1 PBD block: inactive; PI5P4Ka inh: inactive

What do the screens show for `Cc1ccc(SCC(=O)Nc2ccc(S(=O)(=O)Nc3ncccn3)cc2)cc1`?
HP1b chromo inh: inactive; G9a inh: 45µM; JMJD2A Tudor inh: inactive; BAZ2B inh: inactive; PLK1 PBD block: inactive; PI5P4Ka inh: inactive

What do the screens show for `Cc1cc(C)cc(NC(=O)CN2C(=O)c3ccccc3Sc3ccc(C(=O)N4CCCC4)cc32)c1`?
HP1b chromo inh: inactive; G9a inh: inconclusive; JMJD2A Tudor inh: inactive; BAZ2B inh: inactive
